Measurements from PubChem BioAssay AID463173 (ICCB-Longwood Screening Facility, Harvard Medical School, 2010).
Screen size: about 52,000 compounds; about 4,300 (8.3%) were called active. The sample holds actives, similar compounds and a random draw of the others, so the mix is not that of the screen. Rule as the data show it: active = survival mostly below about 52% (no sharp cut-off); inactive = mostly above about 56%.

system: DeltatarO mutant; experiment: growth inhibition of S. aureus wild type versus tarO mutant, primary screen, teichoic acid synthesis inhibitors, RN4220, OD600 (AID 463173); details: OD600, 18 h, stronger effect = lower value, screened at 18.75 µg/mL (by protocol)

Structure (SMILES)	survival
COc1ccc(CC(=O)N2CC(=O)Nc3ccc(Br)cc3C2c2ccc(F)cc2)cc1OC (stereo unspecified)	175% (inactive)
COc1ccccc1N1CCN(S(=O)(=O)c2c(C)sc3ncn(CC(=O)N(C)c4ccc(Cl)cc4)c(=O)c23)CC1	65% (inactive)
CCOC(=O)CN1CCOCCN(CC(=O)OCC)CCOCC1	64% (inactive)
CCCC1(C(=O)OCC)NC(c2ccccc2F)C2C(=O)N(c3ccccc3)C(=O)C21 (stereo unspecified)	88% (inactive)
Cc1ccc(Cn2cnc3nc4c(cc3c2=O)CC(C)CC4)cc1 (stereo unspecified)	20% (active)
Cc1ccc(-n2ncc3c(NCCCn4ccnc4)ncnc32)cc1C	84% (inactive)
COc1ccc(N2CCN(Cc3nc4c(c(=O)[nH]c(=O)n4C)n3Cc3ccccc3F)CC2)cc1	119% (inactive)
Brc1cccc(-c2nnn3c2nc(NC2CCCCC2)c2ccccc23)c1	64% (inactive)
CCc1ccccc1NC(=O)c1nn(-c2ccc(C)cc2)c(=O)c2c1c1ccccc1n2C	140% (inactive)
COC(=O)c1c(NC(=O)c2cc(=O)c3c(C)cc(C)cc3o2)sc2c1CCCC2	61% (inactive)
COc1ccc(C(=O)CN2CCN(S(=O)(=O)c3ccc(C(C)C)cc3)CC2)cc1	81% (inactive)
Nc1nc(OC(C(F)(F)F)C(F)(F)F)nc(OC(C(F)(F)F)C(F)(F)F)n1	13% (active)
CCc1ccc(NC(=O)Cn2c(=O)c3cc(Cl)ccc3n3nncc23)cc1	80% (inactive)
Cc1cc(C)cc(NC(=O)C(=O)NCC(c2ccc3c(c2)OCO3)N2CCOCC2)c1 (stereo unspecified)	107% (inactive)
CCOc1ccc(-c2cc(CCCC(=O)NCCc3ccc(OC)c(OC)c3)no2)cc1	91% (inactive)
Cc1ccc(NC(=O)c2c(NC(=O)c3ccccc3)sc3c2CCC3)cc1	76% (inactive)
C/C(=N\N=C1/NC(=O)C(CC(=O)O)S1)c1ccc(C)o1 (stereo unspecified)	101% (inactive)
COc1cccc2c(=O)cc(C)[nH]c12	88% (inactive)
Cc1ccc(N(CC(=O)NC2CCCC2)C(=O)c2ccc(N3CCCC3)nc2)cc1	89% (inactive)
COc1cccc(C2C=C(c3ccc(C)c(C)c3)Nc3nnnn32)c1OC (stereo unspecified)	72% (inactive)
COc1ccccc1N1CCN(c2nc3c(S(=O)(=O)c4ccc(C)c(C)c4)nnn3c3ccc(Cl)cc23)CC1	81% (inactive)
COC(=O)CCN(C(=O)c1c(C)oc2ncnc(N3CCOCC3)c12)c1ccccc1	8% (active)
CC(C)OC(=O)CSc1nnc(-c2ccccc2)n1Cc1ccco1	87% (inactive)
CC(C)Oc1ccc(NC(=O)c2cc3ccccc3o2)cc1	40% (active)

Structure (SMILES)	survival
O=C(NC1CCCC1)C(c1ccncc1)N(CCCN1CCOCC1)C(=O)c1ccc(-c2ccccc2)[nH]1 (stereo unspecified)	76% (inactive)
Clc1ccc(CCNC(c2nnc(-c3ccccc3)o2)c2ccccc2Cl)cc1 (stereo unspecified)	-3% (active)
CCOC(=O)c1c(C)[nH]c(C)c1S(=O)(=O)N(C)CC(=O)Nc1ccc(C)cc1Br	72% (inactive)
CCC1CN(C(=O)Nc2cccc3c2CCCC3)c2ccccc2O1 (stereo unspecified)	56% (inactive)
CC(=O)c1cc(C(=O)Nc2cc(C)cc(C)c2)c2ccccn12	43% (inactive)
CCOc1ccc(-c2nonc2NC(=O)c2oc3ccc(C)cc3c2C)cc1OCC	43% (inactive)
Cc1ccc(NC(=O)C2CCCN(S(=O)(=O)c3cccc4cccnc34)C2)c(C)c1 (stereo unspecified)	78% (inactive)
O=C(NCc1nc2ccccc2[nH]1)c1c(F)cccc1F	56% (inactive)
Cc1ccccc1-c1nc(CS(=O)CC(=O)N2CCN(c3cc(Cl)ccc3C)CC2)c(C)o1 (stereo unspecified)	30% (active)
Cc1ccc(NC(=O)CCCn2c(=O)c3cccn3c3cccnc32)cc1C	79% (inactive)
Cc1cccc(NC(=O)c2c(C)cc(C)nc2SCC(=O)c2ccccc2)c1	40% (active)
Cc1cc(C)cc(NC(=O)CSc2nc(=O)[nH]c3c2CCC3)c1	112% (inactive)
CCOc1ccccc1NC(=O)c1ccc2c(c1)CCN2S(C)(=O)=O	75% (inactive)
CCN(CC)c1ccc(C2Nc3ccccc3-c3cc(C)nn32)cc1 (stereo unspecified)	7% (active)
Cc1nc2c(c(C)nn2-c2ccccc2)c(C)c1CCC(=O)NCCc1ccccc1	58% (inactive)
CC(C)(C)c1nnc(NS(=O)(=O)c2ccc(F)cc2)s1	82% (inactive)
CCCN(C(=O)c1cn(C)c(=O)c2ccccc12)c1ccccc1C	79% (inactive)
O=C(Nc1ccc(Cl)cc1-c1nc2ccccc2s1)c1ccco1	74% (inactive)
O=C(Nc1nnc(S(=O)(=O)N2CCOCC2)s1)c1cccc(Br)c1	42% (active)
O=C(NCc1ccccc1)C(=O)Nc1ccc2nc3n(c(=O)c2c1)CCCCC3	88% (inactive)
Cc1ccc(CNC(=O)CN2C(=O)C3CCCCN3c3ccc(C(=O)N(C)C)cc32)cc1 (stereo unspecified)	88% (inactive)
COc1ccc(CC(=O)Nc2ccc3nc(Nc4ccc(OC)cc4)cc(C)c3c2)cc1	55% (inactive)
CCOc1cc(CNc2ccc(O)cc2)cc(Br)c1OCc1ccccc1	3% (active)
O=C(Nc1cc2c(cc1C(=O)c1cccc(Br)c1)OCCO2)c1ccccc1F	28% (active)

Structure (SMILES)	survival
O=C(Cn1nc(Cc2ccncc2)c2ccccc2c1=O)Nc1cccc(C(F)(F)F)c1	71% (inactive)
COCc1cc(C)nc2sc3c(=O)n(-c4cc(C)ccc4C)nnc3c12	87% (inactive)
N#C/C(=C\c1ccc(-c2ccc(C(=O)O)cc2)o1)C(=O)Nc1ccccc1C(=O)O	60% (inactive)
COc1ccccc1CNC(=O)CCC1N=C2c3ccccc3N=C(SCC(=O)Nc3ccc(F)cc3)N2C1=O (stereo unspecified)	84% (inactive)
Cc1ccc(CNC(=O)CSc2c3c(nc4cc(Cl)ccc24)CCCC3)cc1	80% (inactive)
Cc1ccccc1S(=O)(=O)Cc1ccc(C(=O)N2CCN(c3cccc(Cl)c3)CC2)o1	54% (active)
CCOc1cc(CNc2ccc(C(=O)O)cc2)ccc1OCc1ccccc1	47% (active)
O=C(NCCCc1nc2ccccc2n1Cc1ccc(Cl)cc1)c1ccco1	105% (inactive)
CCc1ccc(NC(=O)Cc2csc(COc3cccc(C)c3)n2)cc1	88% (inactive)
O=S(=O)(Nc1cccc(-c2ccc(N3CCOCC3)nn2)c1)c1ccccc1C(F)(F)F	89% (inactive)
CSc1ccc(CCNC(=O)c2ccc(-c3nc(COc4ccccc4)c(C)o3)cc2)cc1	91% (inactive)
CCOc1ccc(N(CC)C(=O)CCc2nc(-c3ccccc3F)no2)cc1	46% (inactive)
CC1CCN(c2ccc(-c3cccc(NS(=O)(=O)c4ccc(Cl)s4)c3)nn2)CC1	72% (inactive)
CC(C)Cn1c(=O)c2ccccc2n2c(CCC(=O)Nc3cccc(Cl)c3)nnc12	88% (inactive)
COc1cc(NC(=O)CN2C(=O)C(c3ccc(C)cc3)=NC23CCCCCC3)cc(OC)c1	83% (inactive)
O=C(Nc1ccc2nc(SCC(=O)N3CCOCC3)sc2c1)c1cccc(Cl)c1	32% (active)
CCC(O)c1nc2ccccc2n1Cc1cc(C)ccc1C (stereo unspecified)	86% (inactive)
CC(C)c1cccc(C(C)C)c1NC1=NS(=O)(=O)c2ccccc21	76% (inactive)
O=C(Nc1ccc(F)cc1)[C@H](Cc1ccccc1)N1Cc2ccccc2C1=O	89% (inactive)
COc1ccc(N2CC(NC(=O)Cc3cccs3)CC2=O)cc1OC (stereo unspecified)	94% (inactive)
O=C(c1cccs1)N1CCC(Cc2ccccc2)CC1	86% (inactive)
Cc1c(C(=O)Nc2ccccc2)sc2ncn(CC(=O)N3CCOCC3)c(=O)c12	87% (inactive)
O=C(/C=C/c1ccco1)ON1C(=O)c2ccccc2C1=O	91% (inactive)
COc1ccc(Br)cc1CNC(=O)CCSCc1ccc(Cl)cc1	73% (inactive)

Structure (SMILES)	survival
COc1ccc(OCc2ccc(-c3nc(C#N)c(N4CCC(C(N)=O)CC4)o3)o2)cc1	72% (inactive)
CC(C)Oc1ccc(CNC(=O)c2ccccc2NC(=O)c2nsc3ccccc23)cc1	122% (inactive)
COc1ccc(Br)cc1Cn1nnc(C(=O)Nc2ccc(C)cc2C)c1N	48% (inactive)
COc1ccc(Nc2c(-c3ccc(C)o3)nc3ccc(Cl)cn23)cc1	65% (inactive)
CC(C)C1C(=O)Nc2ccc(S(=O)(=O)NCc3ccc(Cl)cc3)cc21 (stereo unspecified)	52% (active)
CCCOC(=O)c1ccc(Cn2nnc3sc4c(c3c2=O)CCC(C)C4)cc1 (stereo unspecified)	79% (inactive)
CN(C)c1ccc(CNC(=O)c2sc3ncccc3c2-n2cccc2)cc1	102% (inactive)
CCOC(=O)c1c(-c2ccc(C)cc2)csc1NC(=O)c1cc(=O)c2cc(Cl)ccc2o1	116% (inactive)
Cc1cccc(NC(=O)c2oc3ccccc3c2NC(=O)c2cc(=O)c3cc(Cl)ccc3o2)c1	43% (active)
O=C(c1ccc2c(c1)N(Cc1cccc(F)c1)C(=O)c1ccccc1S2)N1CCCC1	88% (inactive)
Cc1ccc(-c2nc(CS(=O)(=O)CC(=O)NCCc3ccccc3)c(C)o2)cc1	100% (inactive)
COc1cc(N(C(=O)Cn2nnc3ccccc32)C(C(=O)NCC2CCCO2)c2ccc(F)cc2)ccc1-n1cnnn1 (stereo unspecified)	105% (inactive)
O=C(COc1ccc(F)cc1)Nc1ccc(Cl)c(-c2nc3ccccc3[nH]2)c1	26% (active)
COc1ccc(S(=O)(=O)c2cn(CC(=O)Nc3cc(C)ccc3C)c3ccccc3c2=O)cc1	86% (inactive)
c1ccc(N2CCN(N=C3c4ccccc4-c4ccccc43)CC2)nc1	18% (active)
O=C1OC(Nc2ccc3ncccc3c2)c2ccccc21 (stereo unspecified)	30% (active)
CCCCOc1ccc(CNC(=O)c2ccc3c(c2)N(C)C(=O)C2CCCCN32)cc1 (stereo unspecified)	74% (inactive)
CC(NC(=O)C1CCN(S(=O)(=O)Cc2ccccc2)CC1)c1ccccc1 (stereo unspecified)	68% (inactive)
COc1ccc(N=C2SC(C(=O)Nc3ccccc3)CC(=O)N2C)cc1 (stereo unspecified)	91% (inactive)
CN(C)c1ccc(NC(=O)Cn2nnc3sc4c(c3c2=O)CCC(C(C)(C)C)C4)cc1 (stereo unspecified)	79% (inactive)
CCCN(CCC)C(=O)Cn1nnc2sc(-c3ccccc3)cc2c1=O	70% (inactive)
Cc1ccc(CN(C(=O)COc2ccc([N+](=O)[O-])cc2)c2ccccn2)cc1	49% (inactive)
COc1ccc(-c2nn3c(-c4ccc(OC)cc4)nnc3c3ccccc23)cc1	102% (inactive)
COc1ccc(-c2nnn(CC(=O)N(CC(=O)NCc3ccccc3)c3ccc4c(c3)OCCO4)n2)cc1OC	69% (inactive)
